# Test results published in PubChem BioAssay (NCATS).
# A number with no mark means an inactive call. Results filed as inconclusive are left out. Active and inactive are the calls of the source. Unless noted, the call rests on the fitted dose curve; in most records, active means well fitted curve in the direction sought with a large enough effect; inconclusive means small, poorly fitted or top-dose-only effect, or another doubt; inactive means no such curve, though single readings can be large; an effect the other way counts as inactive or inconclusive.
# Columns and labels:
# [1] = target: Cytochrome P450 3A4 (Homo sapiens) (UniProt P08684); test: qHTS Assay for Activators of Cytochrome P450 3A4 (AID 885); further: nearly all actives have a fitted effect of over 65% in size
# Cytochrome P450 3A4 (Homo sapiens), sequence (P08684 whole entry, looked up): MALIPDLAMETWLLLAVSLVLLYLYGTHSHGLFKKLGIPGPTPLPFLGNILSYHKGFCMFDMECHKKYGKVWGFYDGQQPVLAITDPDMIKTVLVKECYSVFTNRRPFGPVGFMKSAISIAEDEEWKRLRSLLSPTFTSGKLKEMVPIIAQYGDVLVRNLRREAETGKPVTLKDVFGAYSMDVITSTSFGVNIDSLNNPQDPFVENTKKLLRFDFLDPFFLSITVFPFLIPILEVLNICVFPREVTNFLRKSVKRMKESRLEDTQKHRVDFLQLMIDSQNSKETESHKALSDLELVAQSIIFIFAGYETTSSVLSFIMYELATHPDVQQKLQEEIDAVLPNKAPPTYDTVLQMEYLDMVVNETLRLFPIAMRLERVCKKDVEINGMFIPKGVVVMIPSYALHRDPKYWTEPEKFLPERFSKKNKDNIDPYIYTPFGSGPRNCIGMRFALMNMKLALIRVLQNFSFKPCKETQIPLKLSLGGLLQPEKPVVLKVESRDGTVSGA
# Outline: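 Luminescent readout of luciferin formed from 25 uM Luciferin-PPXE (KM level) by 20 nM CYP3A4 in 200 mM KPO4, with 60 min NADPH-driven reaction at room temperature after 10 min compound exposure. Ketoconazole (57 uM) defined 100% inhibition.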
# [2] = MultiTox-Fluor Cytotoxicity Assay - LYMP1-001 - Live Cells (AID 947); further: potency means the concentration at half of the fitted maximal effect
# [3] = MultiTox-Fluor Cytotoxicity Assay - LYMP1-002 - Dead Cells (AID 960); further: potency means the concentration at half of the fitted maximal effect; nearly all actives have a fitted effect of over 60% in size
# Outline: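 Dead-cell fluorescence (Ex/Em 485/520) after 16 h compound exposure at 37 C of LYMP1-002 lymphoblastoid cells in complete medium; AC50 by Hill equation, with data scaled between DMSO and 15 uM tetraoctylammonium bromide.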
# [4] = MultiTox-Fluor Cytotoxicity Assay - LYMP1-003 - Dead Cells (AID 961); further: potency means the concentration at half of the fitted maximal effect; nearly all actives have a fitted effect of over 70% in size
# Outline: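 Dead-cell protease release, detected as bis-AAF-R110 fluorescence at 485/520 nm, was measured in LYMP1-003 cells after 16 h compound treatment at 37 C. AC50 values came from Hill-modeled qHTS curves normalized to DMSO (0%) and 15 uM tetraoctylammonium bromide (100%).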
# [5] = MultiTox-Fluor Cytotoxicity Assay - LYMP1-003 - Live Cells (AID 962);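 further: potency means the concentration at half of the fitted maximal effect; cells exposed to compound for 16 hours at 37 °C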
# Outline: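 Live-cell protease activity (GF-AFC substrate, 405/510 nm, 60 min at room temperature) after 16 h, 37 C compound exposure of human lymphoblastoid LYMP1-003 cells; concentration-response fitted to the Hill equation for AC50.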
# [6] = Cell Viability - LYMP1-003 - Assay at 24 hr (AID 963); further: potency means the concentration at half of the fitted maximal effect
# Outline: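 Concentration-response qHTS: ATP loss measured by CellTiter-Glo luminescence after 24 h compound exposure at 37 C. Cells were LYMP1-003 human lymphoblastoid, 2500 per well. AC50 derived via standard Hill equation modeling.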
# [7] = Cell Viability - LYMP1-003 - Assay at 40 hr (AID 964); further: potency means the concentration at half of the fitted maximal effect; nearly all actives have a fitted effect of over 60% in size
# Outline: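 Viability is taken as cellular ATP, read by CellTiter-Glo luminescence after 40 h of compound exposure at 37 C. Cells: human lymphoblastoid line LYMP1-003 at 2500/well; AC50 values derived by Hill-equation fitting of concentration-response data.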
# [8] = Cell Viability - LYMP2-004 (AID 966); further: potency means the concentration at half of the fitted maximal effect; nearly all actives have a fitted effect of over 65% in size
# Outline: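 AC50 values come from Hill modelling of concentration-dependent loss of intracellular ATP, measured by CellTiter-Glo luminescence. Human LYMP2-004 lymphoblastoid cells (2500/well) were exposed to compound for 24 h at 37 C.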
# [9] = Cell Viability - LYMP2-005 (AID 967); further: potency means the concentration at half of the fitted maximal effect
# Outline: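 Luciferase-based ATP quantitation served as the viability measure in human lymphoblastoid LYMP2-005 cells exposed to test compounds for 24 h at 37 C in complete culture medium. Potency (AC50) was obtained by fitting concentration-response curves with the Hill equation.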
# [10] = Cell Viability - LYMP2-013 (AID 970); further: potency means the concentration at half of the fitted maximal effect; nearly all actives have a fitted effect of over 55% in size
# Outline: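 qHTS cytotoxicity: ATP-dependent luminescence (CellTiter-Glo, 30 min room temperature) read after 24 h compound exposure at 37 C of 2500 LYMP2-013 lymphoblastoid cells per well. Concentration-response fitted with Hill equation to give AC50.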
# [11] = Cell Viability - LYMP2-017 (AID 972); further: potency means the concentration at half of the fitted maximal effect; nearly all actives have a fitted effect of over 55% in size
# Outline: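 CellTiter-Glo luminescence (cellular ATP, 30 min RT) measured cytotoxicity after 24 hr compound treatment at 37 C. Cells were a human lymphoblastoid line, LYMP2-017, plated at 2500/well and incubated 5 hr first; concentration-response fitted with Hill equation for AC50.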
# [12] = Cell Viability - LYMP2-019 (AID 973); further: potency means the concentration at half of the fitted maximal effect; nearly all actives have a fitted effect of over 55% in size
# Outline: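 AC50 values come from Hill-equation fits of luminescent intracellular ATP (CellTiter-Glo, 30 min, room temperature) following 24 h compound exposure at 37 C. Cells: LYMP2-019 lymphoblastoid line, 2500 per well, in complete culture medium.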
# [13] = Cell Viability - LYMP2-021 (AID 974); further: potency means the concentration at half of the fitted maximal effect; nearly all actives have a fitted effect of over 55% in size
# Outline: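 AC50 values come from Hill-equation fits to CellTiter-Glo luminescence (ATP content), read after 24 hour compound exposure at 37 C of 2500 LYMP2-021 lymphoblastoid cells/well; tetraoctylammonium bromide as positive control.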
# [14] = Cell Viability - LYMP2-025 (AID 976); further: potency means the concentration at half of the fitted maximal effect
# Outline: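 Cytotoxicity read as loss of intracellular ATP (luciferase luminescence) after 24 h compound treatment at 37 C. Uses LYMP2-025 lymphoblastoid cells in 1536-well format; Hill-equation modelling gives AC50; tetraoctylammonium bromide as positive control.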
# [15] = Cell Viability - LYMP2-002 (AID 977); further: potency means the concentration at half of the fitted maximal effect
# Outline: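 Human lymphoblastoid cells (2500/well) in complete medium were preincubated 5 hr at 37 C, then exposed to compounds for 24 hr at 37 C. Intracellular ATP was read by CellTiter-Glo luminescence; AC50 came from Hill-equation concentration-response fits.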
# [16] = Cell Viability - LYMP2-006 (AID 978); further: potency means the concentration at half of the fitted maximal effect; nearly all actives have a fitted effect of over 60% in size
# Outline: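 In this cytotoxicity screen, the human lymphoblastoid line grew in complete medium with test compounds for 24 hr at 37 C. Cellular ATP served as the viability signal.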
# [17] = Cell Viability - LYMP2-007 (AID 979);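 further: potency means the concentration at half of the fitted maximal effect; cells exposed to compound for 24 h before reading; nearly all actives have a fitted effect of over 60% in size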
# Outline: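 AC50 values come from Hill-equation fits of luminescent intracellular ATP (CellTiter-Glo, 30 min, room temperature) following 24 h compound exposure at 37 C. Cells: LYMP2-007 lymphoblastoid line, 2500 per well, in complete culture medium.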
# [18] = Cell Viability - LYMP2-008 (AID 980)
# Outline: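 Cytotoxicity determined from ATP-dependent luciferase luminescence (CellTiter-Glo) following 24 h compound exposure of human lymphoblastoid LYMP2-008 cells at 37 C. Concentration-response data fitted to the Hill equation to give AC50.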
# [19] = Cell Viability - LYMP2-010 (AID 981)
# Outline: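 CellTiter-Glo ATP luminescence measured cytotoxicity after 24 h compound exposure at 37 C. LYMP2-010 cells were seeded at 2500/well, with tetraoctylammonium bromide as control; concentration-response curves gave AC50 values by the Hill equation.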
# [20] = Cell Viability - LYMP2-012 (AID 982)
# [21] = Cell Viability - LYMP2-016 (AID 984)
# Outline: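 Concentration-dependent ATP depletion measured in LYMP2-016 lymphoblastoid cells, 24 h, 37 C; luciferase-based luminescent detection; Hill-equation AC50.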
# [22] = Cell Viability - LYMP2-018 (AID 985); further: potency means the concentration at half of the fitted maximal effect; nearly all actives have a fitted effect of over 50% in size
# Outline: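 Viability read as CellTiter-Glo luminescence (cellular ATP) after 24 hr compound exposure at 37 C of 2500 LYMP2-018 lymphoblastoid cells/well, pre-plated 5 hr. Hill-equation modelling gave AC50.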
# [23] = Cell Viability - LYMP2-020 (AID 986)
# Outline: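 Cytotoxicity in qHTS format: luminescent ATP readout from CellTiter-Glo after 24 h compound exposure at 37 C in complete medium. LYMP2-020 lymphoblastoid cells were seeded at 2500/well; concentration-response data fitted to the Hill equation for AC50.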
# [24] = Cell Viability - LYMP2-026 (AID 989); further: potency means the concentration at half of the fitted maximal effect; nearly all actives have a fitted effect of over 50% in size
# Outline: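 Cytotoxicity read as ATP-dependent luminescence (CellTiter-Glo, 30 min room temperature) after 24 h compound treatment at 37 C. LYMP2-026 lymphoblastoid line seeded at 2500 cells/well; AC50 derived by standard Hill equation.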
# [25] = Cell Viability - LYMP1-002 - Assay at 40 hr (AID 994)
# Outline: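 Cytotoxicity was read as loss of cellular ATP (CellTiter-Glo luminescence) after 40 hr compound exposure at 37 C of 2500 LYMP1-002 lymphoblastoid cells per well. Concentration-response data were fitted with the standard Hill equation to give AC50.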
# [26] = target: Bile acid receptor (Homo sapiens) (UniProt Q96RI1); test: qHTS assay for small molecule agonists of farnesoid X receptor signaling (AID 588527; calls by dose curve;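 further: series mostly up to about 77 µM; 0% = vehicle basal and 100% = reference agonist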); settings: HEK293T FXR-UAS-bla, beta-lactamase ratio, 16 h; activation: active compounds read high
# Bile acid receptor (Homo sapiens), sequence (Q96RI1 whole entry, looked up): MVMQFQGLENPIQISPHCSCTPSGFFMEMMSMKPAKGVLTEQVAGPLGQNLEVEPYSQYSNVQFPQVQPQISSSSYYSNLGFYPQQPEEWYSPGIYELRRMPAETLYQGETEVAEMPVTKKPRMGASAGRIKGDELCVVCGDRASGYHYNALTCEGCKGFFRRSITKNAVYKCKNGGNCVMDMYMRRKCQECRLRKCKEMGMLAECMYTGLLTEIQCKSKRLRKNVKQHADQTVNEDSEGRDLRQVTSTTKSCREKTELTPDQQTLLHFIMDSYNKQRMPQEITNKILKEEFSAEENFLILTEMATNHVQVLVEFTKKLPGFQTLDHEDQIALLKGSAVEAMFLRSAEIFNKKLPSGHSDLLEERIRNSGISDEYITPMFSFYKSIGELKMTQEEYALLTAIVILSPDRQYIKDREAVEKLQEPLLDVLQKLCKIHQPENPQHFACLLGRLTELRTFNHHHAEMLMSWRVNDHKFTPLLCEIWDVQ
# Outline: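 Agonist-mode beta-lactamase reporter in GeneBLAzer FXR-UAS-bla HEK293T cells, titration up to 92 uM, 16 h exposure at 37 C, CCF4 fluorescence. Response scaled to DMSO (0%) and 100 uM chenodeoxycholic acid (100%), then Hill-fitted for EC50 and efficacy.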
# [27] = qHTS assay for small molecule agonists of the antioxidant response element (ARE) signaling pathway measured by Nrf2-dependant transcriptional activity (AID 720636; active means well fitted curve in the direction sought with a large enough effect in the repeat runs; an effect the other way counts as inactive or inconclusive; further: % of control where 0% means no effect)
# Outline: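 Quantitative HTS format in HepG2 cells stably expressing an ARE-luciferase reporter; 16 hr compound treatment at 37 C, luciferase signal detected with ONE-Glo.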
# [28] = qHTS assay for small molecule antagonists of the retinoid-related orphan receptor gamma (ROR-gamma) signaling pathway - cell viability counter screen (AID 720652; active means well fitted curve in the direction sought with a large enough effect in the repeat runs; an effect the other way counts as inactive or inconclusive;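 further: potency means the concentration at half of the fitted maximal effect; compound exposure lasted 16 hr before ATP read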)
# Outline: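 Cytotoxicity counter screen: intracellular ATP (CellTiter-Glo luminescence) measured in the doxycycline-induced CHO RORE-luciferase reporter line after 16 hr compound exposure at 37 C, 5% CO2.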
# [29] = qHTS assay for small molecule agonists of the antioxidant response element (ARE) signaling pathway measured by Nrf2-dependant transcriptional activity - cell viability counter screen (AID 720653; active means well fitted curve in the direction sought with a large enough effect in the repeat runs; an effect the other way counts as inactive or inconclusive; further: potency means the concentration at half of the fitted maximal effect); settings: ARE-bla HepG2 viability, CellTiter-Glo ATP luminescence, 16 h; max response: active compounds read low
# Outline: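 Cytotoxicity counter screen: intracellular ATP quantified by CellTiter-Glo luminescence in the same ARE-bla HepG2 plates, after 16 h compound exposure and a 2 h beta-lactamase substrate step.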
smiles,measurement,setting,value
CC/C(=C(\c1ccccc1)c1ccc(OCCN(C)C)cc1)c1ccc(O)cc1,Potency,[1],inactive
same,Potency,[2],50.1 µM (active)
same,Potency,[3],31.6 µM (active)
same,Potency,[4],50.1 µM (active)
same,Potency,[5],50.1 µM (active)
same,Potency,[6],50.1 µM (active)
same,Potency,[7],50.1 µM (active)
same,Potency,[8],50.1 µM (active)
same,Potency,[9],50.1 µM (active)
same,Potency,[10],50.1 µM (active)
same,Potency,[11],39.8 µM (active)
same,Potency,[12],50.1 µM (active)
same,Potency,[13],50.1 µM (active)
same,Potency,[14],50.1 µM (active)
same,Potency,[15],50.1 µM (active)
same,Potency,[16],39.8 µM (active)
same,Potency,[17],50.1 µM (active)
same,Potency,[18],50.1 µM (active)
same,Potency,[19],50.1 µM (active)
same,Potency,[20],50.1 µM (active)
same,Potency,[21],50.1 µM (active)
same,Potency,[22],39.8 µM (active)
same,Potency,[23],50.1 µM (active)
same,Potency,[24],39.8 µM (active)
same,Potency,[25],50.1 µM (active)
same,activation,[26],1.2%
same,Potency,[27],inactive
same,Potency,[28],75 µM (active)
same,Potency,[29],70.8 µM (active)
